LANA-H2B inh = blocks KSHV LANA binding to histone H2A/H2B; Q9QR71; inhibition, % (concentration not given with the values); 0.6% of 320,000 active; cell-free LANA-H2A/H2B peptide, fluorescence polarization; in the data active = inhibition mostly above about 10%, no sharp cut-off; inactive = mostly below about 6.7%
HDAC3 inh = inhibitors of human histone deacetylase 3; 0.15% of 320,000 active; inhibition, % at 8.3 µM; recombinant HDAC3, fluorogenic peptide/trypsin coupled, fluorescence; in the data active = inhibition above about 26%, passing the limit was not always enough; inconclusive = no clear call, values can overlap the other calls
SUMO Mot1 rescue = inhibitors of SUMOylation pathway: yeast Mot1-301 growth rescue; S. cerevisiae Mot1-301 growth rescue, ATP luminescence, 38.5C; percent above DMSO median, 100 means doubled; growth rescue, % at 18.8 µM; 1% of 320,000 active;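 active = every valid replicate shows activation above 250% relative to neutral control wells; inactive = the rest, any valid replicate at or below 250%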;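 also: OY570 slx delta 5 strain wells were the positive control but not used for scaling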
IDE inh = inhibits human insulin-degrading enzyme in HEK cells | P14735 | inhibition, % at 5.59 µM | FAbetaB cleavage, fluorescence polarization | 0.41% of 320,000 active;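 active = percent inhibition above the average of all tested compounds plus 3 SD, set per screening campaign, cut at about 16% in these data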;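 also: IDE supplied by intact live HEK cells; FP after avidin binding of uncleaved biotin substrate so inhibition keeps polarization high; 0% = DMSO wells and 100% = 60 µM reference IDE inhibitor Ii1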
Target sequence (P14735 whole entry, looked up): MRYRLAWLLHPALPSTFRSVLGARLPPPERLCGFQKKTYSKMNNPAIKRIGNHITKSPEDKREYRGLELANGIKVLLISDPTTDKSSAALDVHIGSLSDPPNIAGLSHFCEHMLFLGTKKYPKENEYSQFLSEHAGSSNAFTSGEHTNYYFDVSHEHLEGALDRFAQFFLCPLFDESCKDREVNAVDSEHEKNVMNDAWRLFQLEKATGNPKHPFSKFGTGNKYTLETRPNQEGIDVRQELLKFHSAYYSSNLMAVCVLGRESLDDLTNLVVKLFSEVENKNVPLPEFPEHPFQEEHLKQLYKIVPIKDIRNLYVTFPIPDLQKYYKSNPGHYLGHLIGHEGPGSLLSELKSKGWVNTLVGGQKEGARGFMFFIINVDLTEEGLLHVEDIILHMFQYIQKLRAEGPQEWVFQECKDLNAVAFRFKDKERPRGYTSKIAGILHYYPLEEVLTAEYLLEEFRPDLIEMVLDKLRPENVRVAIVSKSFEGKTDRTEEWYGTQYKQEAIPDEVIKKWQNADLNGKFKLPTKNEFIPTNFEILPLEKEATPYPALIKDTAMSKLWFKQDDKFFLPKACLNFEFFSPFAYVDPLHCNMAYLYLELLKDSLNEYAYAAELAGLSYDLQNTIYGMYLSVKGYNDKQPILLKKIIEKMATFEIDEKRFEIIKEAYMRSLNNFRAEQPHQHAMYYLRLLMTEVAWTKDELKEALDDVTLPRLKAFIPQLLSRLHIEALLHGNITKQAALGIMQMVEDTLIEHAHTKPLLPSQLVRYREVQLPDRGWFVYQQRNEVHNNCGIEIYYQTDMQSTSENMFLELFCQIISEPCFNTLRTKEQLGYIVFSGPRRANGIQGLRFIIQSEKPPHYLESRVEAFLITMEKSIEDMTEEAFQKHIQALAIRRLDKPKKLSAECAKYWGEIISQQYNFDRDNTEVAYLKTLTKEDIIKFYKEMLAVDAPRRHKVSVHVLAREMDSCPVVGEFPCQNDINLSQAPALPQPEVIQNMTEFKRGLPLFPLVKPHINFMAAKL
IDE cell activ = boosts human insulin-degrading enzyme activity in HEK cells; P14735; FAbeta-B cleavage, fluorescence polarization; 0% vehicle, 100% cell-free pure enzyme wells; activation, % at 5.96 µM; 0.073% of 340,000 active; AID 493087;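 active = activation above the mean of all tested compounds plus 3 SD, set per screening campaign, cut at about 17% in these data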
Active calls of the source: *; i = inactive; ? = inconclusive; . = no result shown; + = active, no number. An excerpt weighted towards active compounds, which were near 2.1% of everything screened.

SMILES | LANA-H2B inh | HDAC3 inh | SUMO Mot1 rescue | IDE inh | IDE cell activ
CCOC(=O)CCCCC(=O)c1[nH]c(=O)[nH]c1C[n+]1ccccc1 | 17* | 2 | -1 | 4 | .
Cc1ccc(CN2CCN(/N=C/c3cc(Br)cc(Br)c3O)CC2)cc1 | 3 | -3 | 326 | -14 | -4
Cc1cc(NC(=S)Nc2ccccc2)ccc1Br | 22* | 7 | 23 | 7 | -1
O=S(=O)(c1ccccc1)N1CCN(c2ncccn2)CC1 | 1 | 3 | 6 | 0 | 1
Cc1ccc(-c2n[nH]c(=O)c3ccccc23)cc1S(=O)(=O)NCC1CCCO1 (stereo not given) | 0 | 4 | 0 | 4 | -6
CCCCC(=O)Nc1ccc(NC(=O)c2ccco2)cn1 | 11* | 2 | -4 | -3 | -3
COc1ccc(C(=O)NC(=S)Nc2cc(C)ccn2)cc1[N+](=O)[O-] | 4 | 0 | -1 | -1 | 1
Cc1onc(-c2ccccc2)c1C(=O)Nc1nnc(C(C)(C)C)s1 | 10* | 7 | -9 | -9 | 1
O=C(CN1CCN(c2ccccn2)CC1)Nc1cccc(S(=O)(=O)N2CCOCC2)c1 | 26* | -5 | 0 | 7 | 2
CCOc1ccc(/C=N/OCC(=O)Nc2cc(C)on2)cc1 | 21* | 2 | -18 | 1 | -3
Nc1nc(-c2ccccc2)c(-c2ccccc2)o1 | 29* | -3 | 78 | 2 | 0
COc1cc(CN(C)c2ncnc3sccc23)ccc1OC(F)F | 16* | 6 | -13 | -7 | 4
COc1ccc(-c2c(-c3cc(OC)cc(OC)c3)n(C)c3ccc(Br)cc23)cc1 | 0 | -7 | -12 | -4 | 2
COc1cccc(CN2CC(C(=O)N(C)Cc3ccc(C)cc3)CCC2=O)c1 (stereo not given) | 14* | 8 | 1 | 0 | 2
CCC1CCCN1Cn1cnc2c([nH]c3ccc(C)cc32)c1=O (stereo not given) | 2 | -32 | -15 | -4 | -5
COc1ccc(N(CC(=O)Nc2cc(Cl)ccc2C)S(=O)(=O)c2c(C)noc2C)cc1 | 51* | -12 | 19 | -2 | 5
CN[C@H](CC(=O)O)C(=O)O | 7 | 1 | 307* | -2 | -2
Cc1ccc(N/C=C(\C#N)S(=O)(=O)c2ccccc2)cc1 | 5 | 7 | -7 | 3 | 18*
Cc1cc([N+](=O)[O-])cnc1NC(C)c1ccccc1 (stereo not given) | -4 | 3 | 330* | 5 | 5
O=C(Cn1cnc2scc(-c3ccc(F)cc3)c2c1=O)N1CCOCC1 | -7 | 2 | 0 | -1 | 0
CCOC(=O)c1c(C)[nH]c(C)c1C(=O)CSc1nc2ccccc2[nH]1 | 0 | -3 | 453* | 4 | 2
Cc1cc(OCCSc2nnc(-c3cccs3)n2C)ccc1Cl | 1 | 4 | -2 | 12 | -22
O=C(O)c1cccnc1SCC(=O)N1CCCCCC1 | -3 | -6 | -5 | -2 | 1
COc1ccc(C(=O)n2cc(C(=O)c3cc(C)ccc3O)cn2)cc1 | 2 | 37* | 28 | -2 | 6
COC(CN(C)C(=O)c1ccc2c(c1)NC(=O)c1ccccc1S2)OC | 7 | -5 | -7 | . | 3
SMILES | LANA-H2B inh | HDAC3 inh | SUMO Mot1 rescue | IDE inh | IDE cell activ
Cc1c(Cl)cccc1NC(=S)N=Nc1c(O)n(CN2CCOCC2)c2ccccc12 | 1 | 8 | 365* | 2 | 0
COc1ccc(/C(CC2(O)C(=O)Nc3ccccc32)=N\O)cc1 (stereo not given) | 2 | -10 | -2 | 0 | -2
CSCCC(NS(=O)(=O)c1ccc2ccccc2c1)C(=O)O (stereo not given) | 28* | 3 | 9 | -3 | 8
Fc1ccc(COc2ccc(C(=S)N3CCCC3)cc2)cc1 | 22* | 0 | -1 | 1 | 1
Cn1nc(C(=O)OCC(=O)Nc2ccc(F)cc2Cl)c2ccccc2c1=O | -2 | -2 | 25 | -3 | 0
COC(=O)c1sccc1NC(=O)Nc1ccccc1F | 12* | 9 | -3 | 3 | 9
CCNc1ccc2noc3c2c1C(=O)c1ccccc1-3 | 28* | 2 | 0 | -6 | 17
CC(=O)CSc1nnc(Cc2ccc([N+](=O)[O-])cc2)o1 | 0 | 28* | -2 | 1 | 1
CCC1CCCCN1CCNC(=O)CNS(=O)(=O)c1ccc2nc(C)sc2c1 (stereo not given) | 1 | -2 | 315* | 4 | 4
Cc1ccc(OCCN(C)C(=O)c2cc(COc3ccc(F)cc3F)on2)cc1 | 173* | 3 | 2 | -4 | 3
Cc1cc(Oc2ccc(C#N)cc2)nc(N2CCOCC2)n1 | -1 | -11 | 418 | 3 | 28*
COc1ccc(C(=O)/C=C/Nc2ccc(S(=O)(=O)Nc3cc(OC)nc(OC)n3)cc2)c(OC)c1 | 17* | -4 | 3 | -1 | 8
CC(CNS(=O)(=O)c1ccccc1)Sc1ncccn1 (stereo not given) | 2 | . | 346* | 3 | 3
O=C(C1=C(O)C(=O)N(CCN2CCOCC2)C1c1ccc(F)cc1)c1cc2ccccc2o1 (stereo not given) | -7 | -2 | -12 | 7 | 1
COc1ccc(C2CC(O)(c3ccccc3)Oc3cc(OC)c(OC)c(OC)c32)cc1 (stereo not given) | 0 | 41* | 12 | -3 | 6
Cc1ccccc1C(=O)Nc1sc2c(c1C(=O)O)CCC2 | 17* | 0 | -30 | 0 | 1
COc1ccc2[nH]c3c(c2c1)CCN1C(=O)C(CC(=O)NCCCn2ccnc2)C[C@H](C(=O)N2CCCCC2)[C@@]31C (stereo not given in full) | . | . | . | . | 2
Cc1cc(C)cc(NC(=O)CCCN2C(=O)C(c3ccccc3)Oc3cccnc32)c1 (stereo not given) | 14* | 3 | -6 | 1 | 2
COc1ccc(CCNC(=S)N2CCN(S(=O)(=O)c3ccc(C)cc3)CC2)cc1 | 2 | -2 | 2 | -5 | 4
COc1cc(C(=O)N(CCN(C)C)CC2CCCN(Cc3ccccc3F)C2)ccc1C (stereo not given) | 2 | -2 | -13 | 0 | 1
O=C(COC(=O)Cc1ccsc1)Nc1ccc(Br)cc1 | . | . | . | 3 | 0
CCOC(=O)C1(CCCc2ccccc2)CCN(CCCn2cccn2)CC1 | -2 | 1 | 478 | 0 | 0
COc1ccc2oc(=O)c(C(=O)Nc3ccccc3O)cc2c1 | 5 | 1 | 43 | 0 | 9
O=S(=O)(Cc1ccc(Cl)cc1)N1CCN(Cc2ccc3c(c2)OCO3)CC1 | -5 | -1 | 5 | -2 | 0
O=C(NNC(=S)NCc1ccco1)c1ccc(Cl)s1 | -8 | -5 | 72 | 4 | 4
